aSyn UTR act: Activators via SNCA 5'UTR binding, MLPCN | alpha-synuclein 5'UTR reporter, activators screen | activity score, % (tested at 7.5 µM), hits read low | 300,000 tested, 7.1% active | AID 1814; in the data active = activity score below about -60%
Numbers without * were called inactive. A selection follows.

SMILES | aSyn UTR act
Cc1cccc2c3nc4ccccc4nc3n(C)c12 | -78*
CC1CCC(NC(=O)c2cc3c(=O)n(C)c4ccccc4c3n2C)CC1 (stereo not given) | -98*
CC(=O)c1cccc(OCc2cc(C(=O)N(C)Cc3ccc(C)o3)no2)c1 | -68*
CCOc1ccc2cc(C#N)c(SCC(=O)N3CCOCC3)nc2c1 | -94*
Oc1ccc2c(c1)oc1cc(O)ccc12 | -178*
COc1cc(-c2nnc3n2N=C(c2ccccc2)CS3)cc(OC)c1OC | 63
C=CCN(C(=O)CCc1ccccc1OC)c1nc(-c2ccc(S(C)(=O)=O)cc2)cs1 | 71
O=C(NC1CCCCCC1)c1c(O)c2ccccc2[nH]c1=O | -132*
O=C(NCCc1c[nH]c2ccccc12)c1ccc2c(c1)OCO2 | -142*
COc1cc(OC)cc(C(=O)Oc2c(CN3CCOCC3)cc(Cl)c3cccnc23)c1 | 92
COc1cc(NC2CCCCC2O)c2nc(-c3ccc(Cl)cc3)ccc2c1 (stereo not given) | -94*
COCC1CCN(Cc2nc(-c3cccs3)no2)C1 (stereo not given) | -72*
Cc1c(C=O)c2cc(OCc3ccccc3)ccc2n1C | -76*
COCCC(=O)N1CCC(C(=O)Nc2ccc(Oc3ccccc3)nc2)CC1 | -77*
c1ccc(CCNc2nc3ccccc3s2)cc1 | -81*
Cc1ccc2oc(C(=O)Nc3nonc3C)c(C)c2c1 | -106*
O=c1nc(/C=C/c2ccc(O)c(O)c2)oc2ccccc12 | -159*
COC(=O)c1cn[nH]c1NC(=S)Nc1ccc(Cl)c(Cl)c1 | -101*
O=C(Nc1cccnc1)c1ccc(CN2CCc3ccccc3C2)cc1 | -68*
c1ccc2c(c1)CC(N1CCCCC1)c1ccccc1S2 (stereo not given) | 90
Cc1cccc(NC(=S)NC(=O)c2ccc(-c3ccccc3)cc2)n1 | -109*
CC(C)c1ccc2nc(N)sc2c1 | -107*
Cc1cc(NC(=O)c2ccccc2[N+](=O)[O-])ccc1Br | -130*
O=C(CSCc1ccccc1)Nc1ccc2c(c1)OCO2 | -154*
CCOc1ccc(NC(=O)c2csc3c2CCCC3)cc1 | -204*
SMILES | aSyn UTR act
O=c1c2ccccc2nnn1CSc1ccc2c(c1)OCCO2 | -145*
COc1ccc(S(=O)(=O)N2CCOCC2)cc1NC(=O)CCNC(=O)c1ccc(Br)cc1 | 77
Cc1c(Cl)cccc1NC(CC(=O)c1ccccc1)C(=O)O (stereo not given) | -102*
N/C(=N\OC(=O)COc1ccccc1)c1ccccn1 | -69*
CC1(C)CC(=O)C(N=Nc2cccc(S(=O)(=O)N3CCOCC3)c2)=C(O)C1 | 41
CCCn1cnc2cc(NCc3ccc(Br)cc3)ccc21 | -93*
C/C(=N\Nc1nc2ccccc2[nH]1)c1ccc2c(c1)OCCO2 | -88*
Cc1ccc(NC(=O)c2cc3cc(OC(F)(F)F)ccc3[nH]2)cc1 | -77*
Cc1c(C)n(C)c2ccc(C(=O)NCCc3ccco3)cc12 | -74*
C/C(=N/NC(=O)c1cccs1)c1cccs1 | -82*
N/C(=N\OC(=O)c1ccc(Br)cc1)c1cccc([N+](=O)[O-])c1 | -179*
CCC(=O)Nc1nc2cc(OC)ccc2s1 | -107*
COC(=O)c1c(-c2ccc(F)cc2)csc1NC(=O)C1CCCO1 (stereo not given) | -85*
N/C(=N/OC(=O)c1ccc(Cl)cc1)c1ncc([N+](=O)[O-])s1 | -78*
Cc1cc(C)cc(C(=O)NC(=S)Nc2ccc(-c3cc4ccccc4oc3=O)cc2)c1 | 97
COc1cc(OC)cc(C(=O)Nc2ccc3nc4n(c(=O)c3c2)CCCCC4)c1 | -115*
CC(=O)c1c(C)[nH]c(C(=O)Nc2ccc(C)cc2Br)c1C | -131*
Cc1ccc(/C=N/Nc2nc3ccccc3[nH]2)s1 | -312*
O=C(CCN1C(=O)/C(=C/c2ccc(F)cc2)SC1=S)NC1C=CS(=O)(=O)C1 (stereo not given) | -73*
CN(C)CCCN(C(=O)CCc1ccccc1)c1nc2ccc(F)cc2s1 | -70*
Cc1cc(CNC(=O)c2cccc(OC3CCN(S(=O)(=O)N(C)C)CC3)c2)on1 | -139*
CC1CC(C)CN(Cc2nc(N)nc(Nc3ccc4ccccc4c3)n2)C1 (stereo not given) | -115*
Nc1ccccc1SCC(=O)Nc1ccc2c(c1)OCCO2 | -89*
Cc1ccc(NC(=O)CC(=O)c2ccccc2)cc1C | -117*
O=C(/C=C/c1ccc(Cl)cc1)NCCc1ccccc1 | -67*
SMILES | aSyn UTR act
N#C/C(=C(/O)COc1ccccc1)c1nc2ccccc2s1 | -63*
CCN1CCN(c2ccc(NC(=O)c3ccccc3F)cc2Cl)CC1 | -136*
CSc1ccc(/C=N/n2c(C)cc(C)cc2=O)cc1 | -127*
Cc1c(C(=O)C(=O)N2c3ccc(F)cc3CCC2C)c2ccccc2n1C (stereo not given) | 62
O=C(Nc1cccc(O)c1)c1ccc(NC(=O)C2CCCO2)cc1 (stereo not given) | -98*
CC(=O)c1sc(NC(=O)c2ccc3c(c2)OCO3)nc1C | -136*
COc1cc2c(cc1NC(=O)COC(=O)CNC(=O)c1ccccc1)oc1ccccc12 | -94*
Cc1nc(/N=C(\N)NC(=O)c2ccccc2)nc2ccccc12 | -292*
O=C(COc1ncnc2ccccc12)c1ccc2c(c1)OCCO2 | -88*
O=C(CCl)Nc1ccccc1Sc1ccc(Cl)cc1 | 93
CC(=O)N(C)C1=C(N2CCOCC2)C(=O)c2ccccc2C1=O | 76
Cc1cc(O)ccc1Nc1nc2ccccc2nc1Nc1ccc(O)cc1C | -106*
O=C(Nc1ccc(-c2nc3ccccc3[nH]2)cc1)C1CCCO1 (stereo not given) | 77
O=C(CSc1nnc(NC2CCCCC2)s1)Nc1ccc2c(c1)C(=O)c1ccccc1C2=O | -121*
Cc1cc(C)n2nc(C(=O)Nc3nccs3)nc2n1 | -112*
Cc1cc(NC(=O)c2ccco2)ccc1-n1cnnn1 | -77*
CCc1cc2cc(C(=O)Nc3ccccc3F)sc2s1 | -134*
CCCCOc1ccc(N(CC(=O)NCc2ccccc2)C(=O)c2csnn2)cc1 | -69*
CC1(C)N=C(N)N=C(N)N1c1ccccc1 | 99
Cc1ccnc(NCc2cc(C)ccc2O)c1 | -69*
CCc1[nH]nc(C(=O)N/N=C/c2ccncc2)c1C | -70*
COc1cc(-c2cc3nc4ccccc4n3c(N)c2C#N)cc(OC)c1OC | 45
O=C(Nc1ccc(Br)cc1)c1ccc2c(c1)OCO2 | -174*
COC(=O)c1ccc(COn2nnc3ccccc32)cc1 | -130*
COc1ccc(C(=O)Nc2ccc(SC(F)F)cc2)cc1 | -160*
SMILES | aSyn UTR act
Cc1ccnc(NC(=O)Nc2cccc(F)c2)n1 | -115*
CCc1ccc2[nH]c(C(=O)Nc3ccc(C)c(F)c3)cc2c1 | -109*
O=C(Nc1ccc(-c2nc3ccccc3[nH]2)cc1)c1ccco1 | -133*
Cn1c(O)c(N=NC(=S)Nc2ccccc2F)c2cc(S(=O)(=O)N3CCOCC3)ccc21 | 95
Cc1ccc(F)cc1NC(=O)CCc1c(C)nn(-c2ccc(N3CCCCC3)nn2)c1C | -82*
COc1ccc(CCNC(=O)c2cc(-c3ccco3)on2)cc1OC | -77*
CCOc1ccc(/C=N/Nc2ccccn2)cc1OC | -177*
CC1c2cc3c(cc2CCN1C(=O)c1cccc(Cl)c1)OCCCO3 (stereo not given) | -65*
C/C(=N/Nc1ccnc2cc(Cl)ccc12)c1ccc(O)cc1 | -118*
COc1ccc(C2=Nn3c(nnc3-c3ccncc3)SC2)cc1OC | 72
Cc1ccc2cc3c(N)c(C(=O)N4CC(=O)Nc5ccccc54)sc3nc2c1 | 82
O=C(Nc1ccccc1)Nc1ccc(Br)cc1F | -163*
CC1CCN(c2nc3ccc(C(=O)O)cc3s2)CC1 | 106
CC(C)OC(=O)c1ccc(NC(=O)c2ccco2)cc1 | -140*

Source: PubChem BioAssay
